Structures are written as SMILES. Values joined by “and” are separate entries in the source; they are usually repeats but may differ in a detail not shown here. Equal values may be shown once. Results filed as inconclusive are left out. Some compounds were tested as several samples or in several runs, with calls that do not always agree. Active and inactive are the calls of the source. Calls come from the whole dose curve; as a rule, active = well fitted curve in the direction sought with a large enough effect in the repeat runs; inconclusive = weak or mixed curves; inactive = no such curve, though single readings can be large; an effect the other way counts as inactive or inconclusive.
% is set by controls: 0 for no effect and ±100 for the full control effect; potency is the fitted concentration of half-maximal effect.

Sequence of Aryl hydrocarbon receptor (Homo sapiens) (P35869 whole entry, looked up): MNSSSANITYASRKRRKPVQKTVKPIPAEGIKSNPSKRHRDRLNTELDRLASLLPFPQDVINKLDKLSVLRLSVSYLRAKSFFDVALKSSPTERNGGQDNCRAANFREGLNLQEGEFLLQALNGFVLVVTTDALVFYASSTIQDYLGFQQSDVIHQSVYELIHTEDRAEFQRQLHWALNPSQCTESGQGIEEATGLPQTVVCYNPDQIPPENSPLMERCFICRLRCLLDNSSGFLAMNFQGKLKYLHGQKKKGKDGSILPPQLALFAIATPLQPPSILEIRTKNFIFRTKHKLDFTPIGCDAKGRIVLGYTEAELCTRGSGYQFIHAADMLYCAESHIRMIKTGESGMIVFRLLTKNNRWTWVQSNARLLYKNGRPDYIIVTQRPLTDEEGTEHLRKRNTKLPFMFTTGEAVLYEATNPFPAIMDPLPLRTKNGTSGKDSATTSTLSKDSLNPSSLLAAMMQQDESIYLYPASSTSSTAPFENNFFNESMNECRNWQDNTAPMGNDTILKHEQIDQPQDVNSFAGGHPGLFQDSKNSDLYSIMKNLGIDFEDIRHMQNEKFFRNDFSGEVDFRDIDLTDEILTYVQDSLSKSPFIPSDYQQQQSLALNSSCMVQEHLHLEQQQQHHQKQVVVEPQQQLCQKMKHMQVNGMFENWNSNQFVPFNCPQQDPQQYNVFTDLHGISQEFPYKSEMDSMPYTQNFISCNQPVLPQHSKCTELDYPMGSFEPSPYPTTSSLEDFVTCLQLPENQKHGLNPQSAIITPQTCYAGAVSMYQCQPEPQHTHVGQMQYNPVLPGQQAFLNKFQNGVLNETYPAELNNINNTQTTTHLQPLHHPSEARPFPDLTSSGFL

Tested on in one assay: not listed separately
Nature of the assay: qHTS assay to identify aromatase inhibitors - cell viability counter screen (AID 743084).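 Note: cells stimulated with testosterone during compound exposure; nearly all actives have a fitted effect of over 55% in size.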 The conditions noted are these: MCF-7 aro ERE viability, CellTiter-Fluor, 24 h; series mostly up to 70.3 µM; activity change, negative = cytotoxicity: at the top concentration.
For `CC(C)(C)CC(C)(C)c1ccc(OCCOCC[N+](C)(C)Cc2ccccc2)cc1`, the Potency is 23.7 µM (active) and 24.3 µM (active).
As for `NNc1nc(-c2ccc([N+](=O)[O-])cc2)cs1`, the Potency is 30.6 µM (active).
In the case of `Oc1cccc2cc3cccc(O)c3c(O)c12`, the “activity change, negative = cytotoxicity” value is 2.09% [at 95 µM] (inactive).
Take `CC1=NC(C)OC1C` (configuration not stated): the “activity change, negative = cytotoxicity” value was 5.21% (inactive).
As for `O=Cc1cc(O)ccc1Br`, the “activity change, negative = cytotoxicity” value was 11.9% [at 95 µM] (inactive).
Still for that read-out and setting: next, `CCCCCCCCCCCCCCCC[N+](C)(C)CCN(Cc1ccc(OC)cc1)c1ncccn1`: -27.9% [at 32.5 µM] (inactive); `CC(C)=CCOc1ccc(/C=C/C(=O)c2ccc(OCC=C(C)C)cc2OCC(=O)O)cc1`: 1.16% (inactive).
On the same count and under the same terms, next, `CSc1ccc(C(=O)c2[nH]c(=O)[nH]c2C)cc1`: -0.285% (inactive).
With `O=[N+]([O-])c1cc(Cl)c(Cl)c(Cl)c1Cl`, the Potency was 60.9 µM (active).
With `CCN(CCC#N)c1ccc(N=Nc2c(Cl)cc([N+](=O)[O-])cc2Cl)cc1`, the Potency is 24.3 µM (active).
For the compound `Fc1ccc(C(c2ccc(F)cc2)N2CCN(C/C=C/c3ccccc3)CC2)cc1`, the “activity change, negative = cytotoxicity” value was -14% (inactive).
The same measure, in the same setting: next, `CCCCCCCCCCCCCCCS(=O)(=O)Oc1ccccc1`: 3.8% (inactive).
Turning to `On1ccccc1=S`, the Potency was 0.539 µM (active).
In the case of `CO[Si](CCCNc1ccccc1)(OC)OC`, the “activity change, negative = cytotoxicity” value is 11.7% (inactive).
Turning to `COC(=O)C1=C(C)NC(C)=C(C(=O)OCC(C)C)C1c1ccccc1[N+](=O)[O-]` (configuration not stated), the Potency is 33.5 µM (active) and 61.1 µM (active).
On the same count and under the same terms, next, `Cc1c(C)c2c(c(C)c1OC(=O)CCC(=O)O)CC[C@@](C)(CCC[C@H](C)CCC[C@H](C)CCCC(C)C)O2`: “inactive”.
Take `Cc1cc(O)c2ccccc2c1O`: the “activity change, negative = cytotoxicity” value is -0.531% (inactive).
With `CCCCc1oc2ccc(NS(C)(=O)=O)cc2c1C(=O)c1ccc(OCCCN(CCCC)CCCC)cc1`, the Potency was 29.8 µM (active).
For the compound `Cc1nc(-c2ccc3c(c2)CCN(CCC2CCC(NC(=O)/C=C/c4ccc(F)cc4)CC2)CC3)no1` (configuration not stated), the “activity change, negative = cytotoxicity” value was 4.56% [at 32.5 µM] (inactive).
Same read-out and setting: next, `Cc1cccc(CN2CCN(C(c3ccccc3)c3ccc(Cl)cc3)CC2)c1` (configuration not stated): 2.78% [at 32.5 µM] (inactive).
Regarding `O=C1Cc2cc(CCN3CCN(c4nsc5ccccc45)CC3)c(Cl)cc2N1`, the Potency result was “inactive and 26.6 µM (active)”.
On the same count and under the same terms, next, `CCCCCCCCCCCCCC[P+](CCCC)(CCCC)CCCC` (tested in a mixture with another compound): 4.35 µM (active).
Consider `Cc1cccc(S(=O)(=O)O)c1C`, for which the “activity change, negative = cytotoxicity” value is 15.4% (inactive).
As to `CCCCCCCCCCCCCCCC(=O)OC[C@H](O)[C@H]1OC(=O)C(O)=C1O`, the Potency entry is “inactive”.
`Cc1ccc(-n2nc(C(C)(C)C)cc2NC(=O)Nc2ccc(OCCN3CCOCC3)c3ccccc23)cc1`: the “activity change, negative = cytotoxicity” value was -5.18% (inactive).
On the same count and under the same terms, the figure for `CN(C)[C@@H]1C(=O)C(C(N)=O)=C(O)[C@@]2(O)C(=O)C3=C(O)c4c(O)ccc(Cl)c4[C@@H](O)[C@H]3C[C@@H]12` is 0.451% (inactive); for `CC(C)CCCCCCCCCCCCCCC(=O)O` it is -1.2% (inactive); for `CNC(=O)c1ccccc1` it is 20.3% (inactive).
Same read-out and setting: the figure for `CCCCN1CCCC[C@H]1C(=O)Nc1c(C)cccc1C` is -3.17% (inactive).
Still for that read-out and setting: next, `N/C(=N\N=C\c1ccc(Cl)cc1)N/N=C/c1ccc(Cl)cc1`: -0.244% (inactive); `CCc1cc(Cc2cc(CC)c(N)c(CC)c2)cc(CC)c1N`: -7.85% (inactive).
For `O=C(O)c1ccc(Cl)c(Cl)c1`, the “activity change, negative = cytotoxicity” value was 23.4% (inactive).
With `O=C(O)c1cc(O)c2c(c1)C(=O)c1cccc(O)c1C2=O`, the “activity change, negative = cytotoxicity” value was -17.1% [at 95 µM] (inactive).
The same measure, in the same setting: next, `Clc1ccc2n[nH]nc2c1`: 16.2% (inactive).
Same read-out and setting: next, `COc1ccc(-c2ccc3cc(C(=O)O)ccc3c2)cc1C12CC3CC(CC(C3)C1)C2`: -1.18% (inactive).
The same measure, in the same setting: the figure for `OCCCCCCCCCCCCBr` is -21.6% [at 95 µM] (inactive).

For another assay, the target named is Aryl hydrocarbon receptor (Homo sapiens) (UniProt P35869). Nature of the assay: qHTS assay to identify small molecule that activate the aryl hydrocarbon receptor (AhR) signaling pathway (AID 743085).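 For activation: HG2L7.5c1 human HepG2 liver cells with stably integrated DRE-driven firefly reporter.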 Note: nearly all actives have a fitted effect of over 15% in size. The conditions noted are these: HepG2 AhR-luc (HG2L7.5c1), luciferase, 24 h; series mostly up to 70.3 µM; activation: at the top concentration. A digest of the protocol:
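24 h compound exposure, 37C, HepG2-derived HG2L7.5c1 cells with DRE-responsive luciferase. Readouts: fluorescence viability, then luminescence at room temperature after 30 min.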
Regarding `CC(C)(C)CC(C)(C)c1ccc(OCCOCC[N+](C)(C)Cc2ccccc2)cc1`, the Potency result was “inactive”.
On the same count and under the same terms, the figure for `NNc1nc(-c2ccc([N+](=O)[O-])cc2)cs1` is 9.69 µM (active).
With `Oc1cccc2cc3cccc(O)c3c(O)c12`, the “activation” value was -3.89% [at 95 µM] (inactive).
Same read-out and setting: the figure for `CC1=NC(C)OC1C` (configuration not stated) is 3.84% (inactive); for `O=Cc1cc(O)ccc1Br` it is 0.0466% [at 95 µM] (inactive).
On the same count and under the same terms, the figure for `CCCCCCCCCCCCCCCC[N+](C)(C)CCN(Cc1ccc(OC)cc1)c1ncccn1` is 0.782% [at 32.5 µM] (inactive); for `CC(C)=CCOc1ccc(/C=C/C(=O)c2ccc(OCC=C(C)C)cc2OCC(=O)O)cc1` it is 0.0517% (inactive); for `CSc1ccc(C(=O)c2[nH]c(=O)[nH]c2C)cc1` it is 3.73% (inactive).
The same measure, in the same setting: the figure for `O=[N+]([O-])c1cc(Cl)c(Cl)c(Cl)c1Cl` is 7.21% (inactive); for `CCN(CCC#N)c1ccc(N=Nc2c(Cl)cc([N+](=O)[O-])cc2Cl)cc1` it is 5.32% (inactive).
`Fc1ccc(C(c2ccc(F)cc2)N2CCN(C/C=C/c3ccccc3)CC2)cc1`: the “activation” value is 0.321% (inactive).
Same read-out and setting: the figure for `CCCCCCCCCCCCCCCS(=O)(=O)Oc1ccccc1` is -0.0286% (inactive); for `On1ccccc1=S` it is -0.708% (inactive).
Same read-out and setting: the figure for `CO[Si](CCCNc1ccccc1)(OC)OC` is 1.97% (inactive).
On to `COC(=O)C1=C(C)NC(C)=C(C(=O)OCC(C)C)C1c1ccccc1[N+](=O)[O-]` (configuration not stated), for which the Potency is 9.44 µM (active).
In the case of `Cc1c(C)c2c(c(C)c1OC(=O)CCC(=O)O)CC[C@@](C)(CCC[C@H](C)CCC[C@H](C)CCCC(C)C)O2`, the Potency entry was “inactive”.
As to `Cc1cc(O)c2ccccc2c1O`, the Potency is 9.44 µM (active).
Turning to `CCCCc1oc2ccc(NS(C)(=O)=O)cc2c1C(=O)c1ccc(OCCCN(CCCC)CCCC)cc1`, the “activation” value is -16% (inactive).
On to `Cc1nc(-c2ccc3c(c2)CCN(CCC2CCC(NC(=O)/C=C/c4ccc(F)cc4)CC2)CC3)no1` (configuration not stated), for which the “activation” value was 0.295% [at 32.5 µM] (inactive).
On the same count and under the same terms, next, `Cc1cccc(CN2CCN(C(c3ccccc3)c3ccc(Cl)cc3)CC2)c1` (configuration not stated): -1.36% [at 32.5 µM] (inactive).
`O=C1Cc2cc(CCN3CCN(c4nsc5ccccc45)CC3)c(Cl)cc2N1`: the Potency is 15 µM (active) and inactive.
In the case of `CCCCCCCCCCCCCC[P+](CCCC)(CCCC)CCCC` (tested in a mixture with another compound), the “activation” value was -12.4% [at 95 µM] (inactive).
For `Cc1cccc(S(=O)(=O)O)c1C`, the “activation” value was -0.947% (inactive).
Regarding `CCCCCCCCCCCCCCCC(=O)OC[C@H](O)[C@H]1OC(=O)C(O)=C1O`, the Potency entry was “inactive”.
Turning to `Cc1ccc(-n2nc(C(C)(C)C)cc2NC(=O)Nc2ccc(OCCN3CCOCC3)c3ccccc23)cc1`, the Potency was 15 µM (active).
In the case of `CN(C)[C@@H]1C(=O)C(C(N)=O)=C(O)[C@@]2(O)C(=O)C3=C(O)c4c(O)ccc(Cl)c4[C@@H](O)[C@H]3C[C@@H]12`, the “activation” value was -0.0888% (inactive).
Still for that read-out and setting: next, `CC(C)CCCCCCCCCCCCCCC(=O)O`: 4.29% (inactive); `CNC(=O)c1ccccc1`: -1.63% (inactive).
On the same count and under the same terms, next, `CCCCN1CCCC[C@H]1C(=O)Nc1c(C)cccc1C`: -0.169% (inactive).
Turning to `N/C(=N\N=C\c1ccc(Cl)cc1)N/N=C/c1ccc(Cl)cc1`, the Potency was 13.3 µM (active).
On the same count and under the same terms, next, `CCc1cc(Cc2cc(CC)c(N)c(CC)c2)cc(CC)c1N`: 2.73 µM (active).
On to `O=C(O)c1ccc(Cl)c(Cl)c1`, for which the “activation” value was -2.11% (inactive).
The same measure, in the same setting: the figure for `O=C(O)c1cc(O)c2c(c1)C(=O)c1cccc(O)c1C2=O` is 2.91% [at 95 µM] (inactive); for `Clc1ccc2n[nH]nc2c1` it is 3.43% (inactive); for `COc1ccc(-c2ccc3cc(C(=O)O)ccc3c2)cc1C12CC3CC(CC(C3)C1)C2` it is 0.975% (inactive).
The same measure, in the same setting: the figure for `OCCCCCCCCCCCCBr` is 7.31% [at 95 µM] (inactive).

The values are drawn from PubChem BioAssay (Tox21).
